For test [1], the system named is Sodium/Iodide Symporter (NIS), SLC5A5 (gene 6528). The test is described as follows: CPHEA_Stoker_NIS_Inhibition_RAIU: CPHEA's Radioactive Iodide Uptake (RAIU) Assay for Sodium/Iodide Symporter (NIS) Inhibition, Stoker and Laws Labs (AID 2283841). Put shortly: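 hNIS-HEK293T-EPA cells incubated 2 h at room temperature with compound (0.001–100 uM, 0.5% DMSO) and 329 pM final 125I in HBSS/10 mM HEPES, pH 7.4. Intracellular 125I counted; normalised to DMSO maximal uptake, triplicate, three biological replicates.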

Test [2] is described as follows: CPHEA_Stoker_NIS_Cytotoxicity: Cytotoxicity Assessment for CPHEA's Radioactive Iodide Uptake (RAIU) Assay for Sodium/Iodide Symporter (NIS) Inhibition, Stoker and Laws Labs (AID 2283897).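 For AC50: active means loss of ATP signal versus DMSO meaning cytotoxicity.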 Put shortly:
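hNIS-HEK293T-EPA cells, human NIS expressed in HEK293T, treated 2 h with chemicals (0.001–100 uM, 0.5% final DMSO). ATP content read by CellTiter-Glo luminescence; loss of signal analysed relative to DMSO.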

The subject of test [3] is turtle Thyroid Hormone Receptor, alpha (TRa), gene 101949057. Nature of the test: ATG_trTRa_XSP2: Attagene TRANS-FACTORIAL Multi-Species (XSP1) HepG2 Assay for turtle Thyroid Hormone Receptor, alpha (TRa) (AID 2283834).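 Note: hits raise reporter mRNA over the DMSO baseline so AC50 marks activators.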 Summed up:
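HepG2 cells transiently transfected with multiplexed GAL4-UAS reporter units expressing chimeric NR-Gal4 proteins were dosed for 24 hours. Reporter mRNA was quantified by RT-PCR with 6-FAM labelling and capillary electrophoresis, gain of signal scored against DMSO.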

The nature of test [4]: ATG_M_61_XSP2: Attagene TRANS-FACTORIAL Multi-Species (XSP2) HepG2 Assay for M61 Transcription Factor (Internal Marker) (AID 2283835; active = hit-call score of the fitted dose curve at least 0.9, where 1 is the maximum; inactive = score below 0.9;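 note: active means a rise in signal above the DMSO baseline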). Put shortly:
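Internal background marker, read as RT-PCR/capillary-electrophoresis reporter mRNA 24 h post-dose in transiently transfected HepG2 cells. Androgen receptor stimulated with 3 nM 6-alpha-fluorotestosterone plus 1.5 nM norgestrel; gain of signal versus DMSO analysed.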

Test [5] has as its target zebrafish Thyroid Hormone Receptor beta (TRb), thrb (gene 30607) (UniProt Q9PVE4). Nature of the test: ATG_zfTRb_XSP2: Attagene TRANS-FACTORIAL Multi-Species (XSP1) HepG2 Assay for zebrafish Thyroid Hormone Receptor beta (TRb) (AID 2283836). Summed up: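 Reporter transcripts were measured by RT-PCR with fluorescent primer extension and capillary electrophoresis, 24 h after chemical dosing of transiently transfected HepG2 cells. Activity was scored as upward signal versus DMSO baseline.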

Test [6] addresses human Thyroid hormone Receptor alpha (TRa), THRA (gene 7067) (UniProt P10827). Nature of the test: ATG_hTRa_XSP2: Attagene TRANS-FACTORIAL Multi-Species (XSP2) HepG2 Assay for human Thyroid hormone Receptor alpha (TRa) (AID 2283838). Summed up: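 Gain-of-signal in reporter mRNA, relative to DMSO, after 24 h dosing of transfected HepG2; quantitation by RT-PCR fragment analysis on capillary electrophoresis.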

The target of test [7] is frog Thyroid hormone Receptor alpha (TRa), thra-a (gene 397942) (UniProt P15204). Nature of the test: ATG_frTRa_XSP2: Attagene TRANS-FACTORIAL Multi-Species (XSP2) HepG2 Assay for frog Thyroid hormone Receptor alpha (TRa) (AID 2283839). Put shortly: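 HepG2 cells transiently transfected with multiplexed GAL4-UAS reporter units expressing chimeric frog TRα-Gal4; reporter mRNA read 24 h after dosing by RT-PCR, FAM-labelled primer extension, HpaI digest and capillary electrophoresis. Gain of signal fitted versus DMSO.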
frog Thyroid hormone Receptor alpha (TRa), thra-a (gene 397942), sequence (P15204 whole entry, looked up, the tested form may be a part): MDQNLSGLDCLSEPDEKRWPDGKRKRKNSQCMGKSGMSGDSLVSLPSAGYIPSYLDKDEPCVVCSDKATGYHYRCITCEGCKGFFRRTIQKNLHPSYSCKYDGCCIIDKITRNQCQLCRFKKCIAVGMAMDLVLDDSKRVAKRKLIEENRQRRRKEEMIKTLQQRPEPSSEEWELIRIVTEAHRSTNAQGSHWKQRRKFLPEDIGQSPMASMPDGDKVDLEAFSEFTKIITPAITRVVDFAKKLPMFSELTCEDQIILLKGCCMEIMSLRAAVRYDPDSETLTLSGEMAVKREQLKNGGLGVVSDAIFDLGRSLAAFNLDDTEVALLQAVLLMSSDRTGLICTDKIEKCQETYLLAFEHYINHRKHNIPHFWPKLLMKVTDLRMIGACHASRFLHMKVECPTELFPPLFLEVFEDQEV

In test [8] the target is human Thyroid hormone Receptor beta (TRb), THRB (gene 7068) (UniProt P10828). Nature of the test: ATG_hTRb_XSP2: Attagene TRANS-FACTORIAL Multi-Species (XSP2) HepG2 Assay for human Thyroid hormone Receptor beta (TRb) (AID 2283840).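 Note: actives raise reporter mRNA so potency reflects agonist-like gain of signal.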 Put shortly: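 HepG2 cells were transiently transfected with GAL4-UAS multiplexed reporter units expressing chimeric NR-Gal4 proteins, dosed 24 h; reporter mRNA was quantified by RT-PCR, fluorescent labeling, HpaI digestion and capillary electrophoresis, fitted for gain of signal versus DMSO.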
human Thyroid hormone Receptor beta (TRb), THRB (gene 7068), sequence (P10828 whole entry, looked up, the tested form may be a part): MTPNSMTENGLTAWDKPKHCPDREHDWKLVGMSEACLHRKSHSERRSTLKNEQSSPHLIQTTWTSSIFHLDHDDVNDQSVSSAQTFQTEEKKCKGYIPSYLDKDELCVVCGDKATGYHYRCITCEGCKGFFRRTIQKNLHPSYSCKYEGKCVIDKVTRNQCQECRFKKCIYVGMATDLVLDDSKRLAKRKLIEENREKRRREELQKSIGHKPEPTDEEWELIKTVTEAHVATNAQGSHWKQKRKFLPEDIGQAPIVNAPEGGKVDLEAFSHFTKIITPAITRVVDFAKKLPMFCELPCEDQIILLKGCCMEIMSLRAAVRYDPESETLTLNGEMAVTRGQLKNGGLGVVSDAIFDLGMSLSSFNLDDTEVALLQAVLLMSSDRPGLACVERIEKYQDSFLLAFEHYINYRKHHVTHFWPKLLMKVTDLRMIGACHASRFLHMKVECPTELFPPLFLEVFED

A short description of test [9]: ATG_XTT_Cytotoxicity_XSP2: Cytotoxicity Assessment in the Attagene TRANS-FACTORIAL Multi-Species (XSP2) HepG2 Assay (AID 2283837). Summed up:
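XTT-based cell number read-out in human HepG2 liver cells carrying transfected reporter units, measured 24 h after chemical dosing. Activity is signal loss versus DMSO baseline.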

Test [10] in a line: CEETOX_H295R_11DCORT_noMTC: CeeTox H295R High-throughput Steroidogenesis Assay for 11-Deoxycortisol (11DCORT), maximum tolerated concentration (MTC) filtered results only (AID 2283911; active = hit-call score of the fitted dose curve at least 0.9, where 1 is the maximum; inactive = score below 0.9). Conditions: actives raise or lower the signal. Put shortly: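 HPLC-MS/MS read-out of 11-deoxycortisol after MTBE extraction of H295R medium. Cells: forskolin 10 uM pre-stimulation 48 h, chemical 48 h, 0.1% DMSO final. Bidirectional fit vs DMSO baseline; no MTC filtering.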

Inconclusive results are not listed. The source made the active and inactive calls. Rule for the calls, unless noted: active = hit-call score of the fitted dose curve at least 0.9, where 1 is the maximum; inconclusive = response in the unintended direction; inactive = score below 0.9.

By AC50 is commonly meant the concentration at which the activity in the assay is half-maximal.

human Thyroid hormone Receptor alpha (TRa), THRA (gene 7067), sequence (P10827 whole entry, looked up, the tested form may be a part): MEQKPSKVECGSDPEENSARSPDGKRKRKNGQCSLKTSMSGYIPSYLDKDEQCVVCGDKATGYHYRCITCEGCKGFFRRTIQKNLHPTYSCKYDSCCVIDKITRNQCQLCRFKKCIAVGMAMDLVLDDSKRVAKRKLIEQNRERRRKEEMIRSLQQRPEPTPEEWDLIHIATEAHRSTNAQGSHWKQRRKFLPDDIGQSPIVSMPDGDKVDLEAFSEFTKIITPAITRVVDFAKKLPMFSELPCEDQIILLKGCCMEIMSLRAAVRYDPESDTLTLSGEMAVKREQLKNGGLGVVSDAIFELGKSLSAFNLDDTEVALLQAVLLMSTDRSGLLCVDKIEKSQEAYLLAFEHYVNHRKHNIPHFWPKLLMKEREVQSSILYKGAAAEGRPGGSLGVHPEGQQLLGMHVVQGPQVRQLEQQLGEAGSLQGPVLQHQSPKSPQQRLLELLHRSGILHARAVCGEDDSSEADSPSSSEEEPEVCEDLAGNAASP
zebrafish Thyroid Hormone Receptor beta (TRb), thrb (gene 30607), sequence (Q9PVE4 whole entry, looked up): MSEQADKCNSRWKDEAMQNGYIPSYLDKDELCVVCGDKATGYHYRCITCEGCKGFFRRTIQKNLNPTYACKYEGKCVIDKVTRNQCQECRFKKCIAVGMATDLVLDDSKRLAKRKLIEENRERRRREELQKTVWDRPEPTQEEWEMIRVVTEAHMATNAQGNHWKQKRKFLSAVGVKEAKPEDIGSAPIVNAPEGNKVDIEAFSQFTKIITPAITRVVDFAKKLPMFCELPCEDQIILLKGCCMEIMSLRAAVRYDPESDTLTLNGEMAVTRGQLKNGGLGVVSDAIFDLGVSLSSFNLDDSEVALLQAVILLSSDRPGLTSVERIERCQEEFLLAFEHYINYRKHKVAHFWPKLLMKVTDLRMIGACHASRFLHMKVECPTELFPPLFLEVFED

Regarding `O=S(=O)(O)C(F)(F)C(F)(F)C(F)(F)C(F)(F)C(F)(F)C(F)(F)C(F)(F)F`, the AC50 in test [1] was 2.31 µM (active).
`CC(Cc1ccc(O)c(O)c1)C(C)Cc1ccc(O)c(O)c1` (configuration not stated): in [2], the half-maximal activity concentration (AC50) is 84 µM (active).
As to `O=C(OCCOCCOCCOC(=O)c1ccccc1)c1ccccc1`, the result in [3], in [4], in test [5], in test [6], in [7] and in test [8] was inactive. In addition, the outcome in test [1] and in test [2] was inactive.
`O=C(CC(=O)C(F)(F)C(F)(F)F)C(F)(F)F`: the AC50 in test [1] was 9.92 µM (active).
As to `CCCCCCOC(=O)c1ccccc1O`, the outcome in test [1] and in test [2] was inactive.
Turning to `C=CC(=O)OCC(F)(F)C(F)(F)C(F)(F)C(F)(F)COC(=O)C=C`, in [1], the result was inactive.
The same measure, in the same setting: in the case of `O=C(O)C(F)(F)C(F)(F)C(F)(F)C(F)(F)C(F)(F)C(F)(F)C(F)(F)C(F)(F)C(F)(F)C(F)(F)C(F)(F)C(F)(F)F` it was “inactive”; in that of `FC(F)(F)C(F)(F)C(F)(F)C(F)(F)CCI`, “inactive”.
On to `C#C[C@]1(O)CC[C@H]2[C@@H]3CCc4cc(OC)ccc4[C@H]3CC[C@@]21C`, for which the molecule was classed as inactive in test [3], in [4], in test [5], in test [9], in test [6] and in [7]. The concentration at half-maximal activity (AC50) in test [8] is 0.0262 µM (active).
Consider `C=C(C)C(=O)OCC(F)(F)C(F)(F)C(F)(F)C(F)(F)C(F)(F)C(F)(F)C(F)(F)F`, for which the result in test [1] was inactive.
The same measure, in the same setting: in the case of `FC(F)(F)C(F)(F)C(F)(F)N(C(F)(F)C(F)(F)C(F)(F)F)C(F)(F)C(F)(F)C(F)(F)F` it was “inactive”.
As for `O=C(O)C(F)(F)C(F)(F)C(F)(F)C(F)(F)C(F)(F)C(F)(F)C(F)(F)C(F)(F)Cl`, the AC50 in [1] is 33.6 µM (active).
As for `FC(F)(F)C(F)(F)C(F)(F)C(F)(F)C(F)(F)CCI`, the AC50 in test [1] was 13.3 µM (active).
For the molecule `O=S(=O)(OCCOC(F)(F)F)C(F)(F)F`, in [1], the result was inactive.
For the molecule `C(=C(c1ccccc1)c1ccccc1)c1ccccc1`, the result in [3], in test [4], in test [5], in [6], in test [7] and in test [8] was inactive. Moreover, the outcome in test [1] and in test [2] was inactive.
In the case of `O=C(O)C(F)(F)C(F)(F)C(F)(F)C(F)(F)C(F)(F)C(F)(F)C(F)(F)C(F)(F)C(F)(F)C(F)(F)C(F)(F)C(F)(F)C(F)(F)F`, the result in test [1] was inactive.
For `OCC(F)(F)C(F)(F)C(F)(F)C(F)(F)C(F)(F)C(F)F`, in test [1], the result was inactive.
Regarding `O=C(O)C(F)(F)C(F)(F)C(F)(F)C(F)(F)C(F)(F)C(F)(F)C(F)(F)C(F)(F)C(F)(F)C(F)F`, in test [1], the AC50 is 21.7 µM (active).
On to `CC(C)OC(=O)c1ccccc1C(=O)OC(C)C`, for which, in [10], the outcome was inactive.
Take `OCCCC(F)(F)C(F)(F)C(F)(F)C(F)(F)C(F)(F)C(F)(F)C(F)(F)F`: the outcome in test [1] was inactive.
In the case of `CCCCCCCOC(=O)c1ccccc1C(=O)OCCCCCCC`, in [10], the outcome was inactive.
For `c1ccc(B(c2ccccc2)c2ccccc2)cc1`, the molecule was called inactive in [3], in test [4], in test [5], in test [9], in test [6] and in [7]. In test [8], the molecule was called inactive.
In the case of `OCC(F)(F)C(F)(F)C(F)(F)C(F)(F)C(F)(F)C(F)(F)F`, the result in [1] was inactive.
Same read-out and setting: in the case of `Cc1ccc(S(=O)(=O)OCC(F)(F)C(F)(F)C(F)(F)C(F)(F)C(F)(F)C(F)F)cc1` it was “inactive”; in that of `C=CC(=O)OCC(F)(F)C(F)(F)C(F)(F)C(F)(F)C(F)(F)C(F)(F)C(F)(F)F`, “inactive”.
